About 3,000 (1%) of roughly 290,000 compounds were called active. Cut-off read from the data, not from the text of the source: active = inhibition mostly above about 36% (no sharp cut-off); inactive = mostly below about 34%. The sample as a whole holds a higher share of actives than the screen did.
Experiment: NOD1 signaling inhibitors, primary screen, cell-based, luminescence, uHTS (AID 1578);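 note: HEK-293T reporter cells stimulated with the NOD1 agonist gamma-tri-DAP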
Details: NOD1-driven NF-kB luciferase reporter cells, at 4 µM, stronger effect = higher value

inhibition, active:
CC1(C)CC(=O)C2=C(C1)Nc1ccccc1N=C2 59.6%
CCOC(=O)N/N=C/c1c(C)c(C(=O)c2ccc(F)cc2)n2ccccc12 48.9%
Cc1ccccc1CSCCNC(=O)CCSc1ccccc1 71.3%
Cc1ccc(C2CC(c3cccs3)=NN2C(=O)CCl)cc1 (stereo not drawn) 95.3%
CC(Oc1ccc(Cl)cc1Cl)c1nc(-c2ccc(NC(=O)c3ccncc3)cc2)no1 (stereo not drawn) 42.3%
O=C1c2[nH]nc(-c3ccccc3O)c2C(c2ccc(F)cc2)N1Cc1ccco1 (stereo not drawn) 53.4%
Cc1cccc(Cc2cnc(N3C(=N)SC(c4ccccc4)C3=O)s2)c1 (stereo not drawn) 95.5%
CCCCCCCCCCCC(=O)NC(C(=O)O)C(O)c1ccccc1 (stereo not drawn) 55.2%
CS(=O)(=O)c1nc(-c2ccc(F)cc2)cc(C(F)(F)F)n1 103%
CCOc1ccc(-c2ccc(SC)nn2)cc1 57.2%
COc1ccc2nc(C)cc(Sc3nc4ccccc4s3)c2c1 47.7%
CCN(CC)C(=O)c1ccc(Nc2nnc(-c3ccc(O)cc3)c3ccccc23)cc1 72.7%
O=C(Nc1nc2ccccc2[nH]1)c1cc2ccccc2o1 73.5%
O=[N+]([O-])c1cccc(NC(=S)Nc2nc(-c3ccccc3Cl)cs2)c1 88.1%
CCOC(=O)c1ccccc1NC(=O)c1cn(-c2ccc(OC)cc2)c(=O)c2ccccc12 73.4%
COc1cccc(/C=N/NC(=O)CSc2cccc3cccnc23)c1 33.4%
COc1ccc(C(=O)NCc2nnc(SCC(=O)N3CCOCC3)o2)cc1 37.2%

inhibition, inactive:
COc1ccc(C(C)(C)C)cc1NC(=O)CCNC(=O)c1ccco1 -35.1%
Cc1ccc(C)c(S(=O)(=O)NCc2ccncc2)c1 34.2%
COc1ccc(CNCCC(c2ccccc2)c2ccc(OC(C)C)cc2)cc1OC (stereo not drawn) -3.1%
CCOc1ccccc1NC(=O)CSc1ccccc1 -13.6%
Cc1cccc(C(=O)Nc2nnc(S(=O)(=O)N3CCC(C)CC3)s2)c1 21.6%
Cc1ccc(-n2c(SCC(=O)Nc3ncc(Cl)cc3Cl)nc3ccccc32)cc1 59.3%
COc1cccc(CNC(=O)CN(C)S(=O)(=O)c2cccc3cccnc23)c1 -2.3%
COc1ccc(NC(=O)c2cc(-c3cc(Cl)ccc3O)n[nH]2)c(OC)c1 -3.3%
Cn1c(/C(C#N)=C(\O)c2ccc(Cl)s2)nc2ccccc21 11.7%
CCN(Cc1ccccc1)S(=O)(=O)c1ccc(OC)cc1 14.2%
CCCCN1C(C)=CC(=C2C(=O)c3ccccc3C2=O)C=C1C -16.5%
Cc1cc(NC(=O)c2cccnc2)ccc1NC(=O)c1ccco1 -65.2%
COCCNC(=O)/C(C#N)=C/C=C/c1ccccc1 -4.8%
COc1ccc(CNC(=O)c2cc3cccc(OC)c3oc2=N)cc1 4.1%
CN(C)c1ccc(/C=C2/SC(=O)N(CCN=C3NS(=O)(=O)c4ccccc43)C2=O)cc1 -8.3%
O=C(CSc1nc2ncc(Br)cc2[nH]1)c1ccc([N+](=O)[O-])cc1 -15.6%
Fc1ccc(-c2cnn3c(-c4cccs4)ccnc23)cc1 -29%
COc1ccc(/C=C/C(=O)c2ccc[nH]2)c(OC)c1OC -21.2%
C=CCn1c(COc2ccc(Cl)cc2)nnc1SCC(=O)N/N=C/c1ccccc1 1.1%
CC(=O)CCSc1ncnc2sc(-c3ccccc3)cc12 -75.9%
CNC(=O)c1c(NC(=O)c2cccc(N3C(=O)CCC3=O)c2)sc2c1CCC2 5.2%
CCCCc1nc2ccc(S(=O)(=O)O)cc2[nH]1 7.8%
CN(C(=O)COc1ccc(Cl)cc1)c1nnc(C23CC4CC(CC(C4)C2)C3)s1 4.5%
Cc1ccc(CC(=O)NCc2ccc(Cl)cc2)cc1 -57.8%
O=C(Nc1sc2c(c1C(=O)O)CCCC2)c1cccs1 43.6%
O=C(Nc1nc2ccc(S(=O)(=O)N3CCCC3)cc2s1)c1ccccn1 -16.1%
O=C(CS(=O)c1ccc(C(F)(F)F)cc1[N+](=O)[O-])Oc1ccccc1 (stereo not drawn) 21.2%
CCOC(=O)c1cnc2ccc(OCC)cc2c1NCc1ccccc1 -5.7%
O=C(O)c1ccc(-c2cccc([N+](=O)[O-])c2)o1 9.4%
CNc1ccc(Cl)nn1 -42.7%
Cc1ccccc1CC(=O)NC1CCCc2ccccc21 (stereo not drawn) 58.1%
CC(=O)Nc1ccc(OCc2cccc3ccccc23)cc1 29.7%
Cc1ccc(CNC(=O)C2CCC(=O)N2Cc2ccc(C)cc2)cc1 (stereo not drawn) 0.2%
CCOc1ccc(-c2c(C(=O)N/N=C/c3ccco3)nnn2-c2nonc2N)cc1 -7.1%
Cc1nnc(SCC(=O)NC(=O)Nc2ccc3c(c2)OCCO3)s1 -25.8%
COc1cccc(NC(=O)C2CC(=O)N(C)C(=Nc3cccc(F)c3)S2)c1 (stereo not drawn) 13.8%
CC(C)(C)n1cnc2cc(NS(=O)(=O)c3ccc(Br)cc3)ccc21 7.7%
CCCn1c(=O)c(C(=O)NNC(=O)c2ccc(Cl)cc2Cl)c(O)c2ccccc21 -6.2%
COc1ccc2nc(NC(=O)c3cccs3)sc2c1 -15.7%
COc1ccc2nc(NC(C)=O)sc2c1 -12.9%
Clc1ccc(CNCC2CCCO2)cc1 (stereo not drawn) 5.9%
Cc1nnc(NC(=O)c2c(F)c(F)c(F)c(F)c2F)s1 -22.9%
COC(=O)c1ccc(C23CC4(C2)[C@H](CN(Cc2ccc(-c5ccccc5)cc2)[C@@H]4c2ccccc2)C3c2ccc(Cl)nc2)cc1 (stereo partly drawn) -11.8%
Cc1nc2ccc(NC(=O)c3cccs3)cc2c(=O)n1Cc1ccc(Cl)cc1 23%
Cc1cccc(-c2cc3c(nn2)-c2ccccc2C3=O)c1 -99%
N#Cc1c(NC(=O)CSc2nnc(-c3ccccc3O)n2-c2ccccc2)sc2c1CCCC2 -23.8%
CC(=O)N(c1ccc(Cl)cc1)c1cn(C(C)=O)c2ccccc12 -16.5%
O=C(CN1CCN(c2ccc(F)cc2)CC1)Nc1cc(C(F)(F)F)ccc1Cl -11.8%
CC(=O)Nc1cccc(Cl)c1C(=O)O -21.4%
Cc1ccc(/C=N/N2CCN(C3c4ccccc4-c4ccccc43)CC2)s1 0.2%
CCN1C(=O)C(O)(CC(=O)/C=C/C=C/c2ccccc2)c2ccccc21 (stereo not drawn) -4.8%
Cc1cc(N2CCC(C(N)=O)CC2)nc(-c2ccccc2)n1 2%
O=C(O)Cc1cc(I)c(Oc2ccc(O)c(I)c2)c(I)c1 -16.4%
CCN(CC)CC1CCCCN1CC(=O)N1c2ccccc2C(=O)Nc2cccnc21 (stereo not drawn) 5.4%
CCOC(=O)C1=C(O)c2ccccc2C(=O)/C1=C\c1ccc(CC)cc1 15.2%
Cc1ccc(N(C(=O)Cn2nnc(-c3ccc(C)o3)n2)C(C(=O)NC2CCCC2)c2ccncc2)cc1 (stereo not drawn) -8.9%
COc1ccc(OCCC(=O)OCC(=O)NC(=O)NC(C)C)cc1 -3.2%
ClCc1cc2ccccc2nc1Cl -27%
CC[n+]1ccccc1/C=C/c1ccc(N(C)C)cc1 40.5%
COc1cccc(CNC(=O)Cn2cccc2)c1 18.5%
Cc1ccc(Cn2nnc3c(=O)n(Cc4cc(C)ccc4C)cnc32)cc1 -9.7%
CN1CCN(C(=S)SCC(=O)Nc2nc(-c3ccccc3)c(-c3ccccc3)o2)CC1 -3.5%
Cc1ccc2nc(CNC(=O)C3CCC(=O)N(Cc4ccccc4F)C3)cn2c1 (stereo not drawn) -21.3%
CC(=O)c1c(-c2ccccc2)[nH]c2ccccc12 5.8%
O=c1c2c(nc3cc(-c4ccc(F)cc4)[nH]n13)CCCC2 -40.5%
Cc1ccc(C2C3C(=O)N(c4ccc(C)cc4)C(=O)C3N3CCCN23)cc1 (stereo not drawn) -7.6%
C/C=C(/C)C(=O)OC(C)(C)[C@@H]1Cc2c(ccc3ccc(=O)oc23)O1 -44.4%
O=C(N/N=C/c1cccc(OC(=O)c2cccc(Br)c2)c1)c1ccncc1 -35%
Cc1nc(N2CCN(c3ccccn3)CC2)c2c(C)c(C(=O)N3CCN(c4cccc(Cl)c4)CC3)sc2n1 18%
NC(=O)c1cccc(NC(=O)Nc2ccc(Cl)cc2)c1 9.4%
c1ccc(-c2noc(-c3ccc4c(c3)OCO4)n2)cc1 -47.3%
O=C(Cn1c(=O)c2sccc2n(Cc2ccc([N+](=O)[O-])cc2)c1=O)NCCc1ccccc1 -16.6%
C=CCc1cc(Cl)ccc1OCCNCCCOC -15.8%
COc1ccccc1/C=C/C(C)=O -47.2%
Clc1ccccc1N1CCN(c2ncnc3nc[nH]c23)CC1 -13.5%
COc1ccccc1C(=O)N1CCN(c2cccc(Cl)c2)CC1 33.8%
O=c1c2cc(NC(=S)N3CCCCC3)ccc2nc2n1CCCCC2 -32.7%
COc1cccc(/C=N/N2CCN(C3c4ccccc4-c4ccccc43)CC2)c1O -6.4%
CCCOC(=O)c1[nH]c2c(c1C)C(=O)CC(c1ccc(OC)c(OC)c1)C2 (stereo not drawn) -5.9%
COc1ccc(C(=O)C2CCCN(C(=O)COc3ccc(C(C)=O)cc3)C2)cc1F (stereo not drawn) -21.9%
Cc1cc(C)cc(NC(=O)C2CCN(S(=O)(=O)c3ccc4c(c3)NC(=O)C(C)S4)CC2)c1 (stereo not drawn) -10.4%
NC(=O)CC(NC(=O)c1ccccc1)c1ccc(NCCOc2ccccc2)c([N+](=O)[O-])c1 (stereo not drawn) 1.2%
O=C(O)/C=C/C(=O)NC1CC1 -13.1%
CN1C(=O)S/C(=C/c2cccnc2)C1=O -3.3%
Cc1cc(=O)[nH]c(N/N=C/c2cn(CCC#N)nc2-c2ccccc2)n1 -41.6%
COc1ccc(/C=N/NC(N)=S)cc1 -8.2%

From PubChem BioAssay AID1578 (Sanford-Burnham Center for Chemical Genomics, 2009)
